# In the library only some 3.5% were active in any assay of this set; here they are far more common.
# UGM FP inh: inhibitors of M. tuberculosis UDP-galactopyranose mutase; P9WIQ1; purified UGM, fluorescence polarization probe displacement; inhibition, % at 10 µM; actives 0.06% (n = 320,000); AID 504406; in the data active = inhibition above about 10%, passing the limit was not always enough
# Rv3671c protease: inhibitors of M. tuberculosis serine protease Rv3671c; inhibition, % at 5.96 µM; actives 0.048% (n = 320,000); P9WHR9; in the data active = inhibition above about 38%;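 also: extracellular domain of Rv3671c used as enzyme; 0% = enzyme with DMSO and 100% = no enzyme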
# GDH-TPI counter: counter-screen for M. tuberculosis FBA inhibitors: GDH-TPI coupled enzymes | actives 1.2% (n = 360,000) | GDH-TPI coupled enzyme counterscreen, NADH absorbance | inhibition, % at 4.8 µM | AID 588335; in the data active = inhibition above about 30%;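 also: 0% = DMSO wells and 100% = wells lacking the enzyme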
# Mtb FBA inh: Mtb fructose-bisphosphate aldolase inhibition. purified M. tuberculosis FBA, fluorescence read-out. P9WQA3. AID 588726. actives 2.3% (n = 360,000). inhibition, % at 1 µM; in the data active = inhibition above about 27%;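 also: 0% = vehicle and 100% = reference inhibitor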
# Target sequence (P9WQA3 whole entry, looked up): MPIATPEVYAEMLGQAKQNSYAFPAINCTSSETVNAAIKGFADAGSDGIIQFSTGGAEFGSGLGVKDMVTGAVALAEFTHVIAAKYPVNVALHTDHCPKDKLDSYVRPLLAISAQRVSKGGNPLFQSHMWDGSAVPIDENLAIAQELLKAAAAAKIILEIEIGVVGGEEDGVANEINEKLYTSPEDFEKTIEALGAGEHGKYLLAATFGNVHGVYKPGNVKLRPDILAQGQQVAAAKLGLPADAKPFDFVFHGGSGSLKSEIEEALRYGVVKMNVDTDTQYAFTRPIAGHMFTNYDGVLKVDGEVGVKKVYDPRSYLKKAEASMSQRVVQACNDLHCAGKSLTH
# An asterisk follows results filed as active; x = no result given; + = active, no number.
SMILES,UGM FP inh,Rv3671c protease,GDH-TPI counter,Mtb FBA inh
COc1ccc(N/C=C2\CCOC2=O)cc1,-1,-1,56*,-3
CC(C)(C)NS(=O)(=O)c1ccc2c(c1)oc(=O)c1cc(S(=O)(=O)NC(C)(C)C)ccc12,1,2,5,-1
COc1ccc2c(COC(=O)CCS(=O)(=O)c3ccccc3)cc(=O)oc2c1,-2,-16,-1,134*
O=C(O)CC1S/C(=N/N=C/c2ccc(-c3ccc(Cl)cc3[N+](=O)[O-])o2)NC1=O (stereo unspecified),5,-23,33*,-3
COCCN1C(=O)Cc2c1nc(N)c1c(N)nc(N3CCN(c4ccc(F)cc4)CC3)c(C#N)c21,-1,7,13,8
O=C(/C=C/c1ccco1)OCC(=O)N1CCCCC1,2,2,10,2
Cc1nnc(SCC(=O)N/N=C/c2cc(Cl)c(O)c(Cl)c2)s1,1,-9,35*,-4
Oc1c(C(Nc2cccc(C(F)(F)F)c2)c2ccncc2)ccc2cccnc12 (stereo unspecified),x,14,18,-3
Cc1ccc2nc(-c3ccc(NS(=O)(=O)c4ccccc4)cc3)sc2c1,-1,-20,12,+
CC(C)(C)C(=O)CSc1nc(N)cc(=O)[nH]1,0,2,35*,2
OC(c1ccc(F)c(F)c1)c1nc(-c2csc3ccccc23)cs1 (stereo unspecified),x,x,7,5
N#Cc1cccc(NC(=O)CNc2cc(S(=O)(=O)N3CCOCC3)ccc2N2CCCC2)c1,x,x,7,-1
COc1ccc(-c2cc(C(=O)NCCN3CCOCC3)c3ccccc3n2)c(OC)c1,-5,-8,18,0
O=C(/C=C/c1cccc(O)c1)c1ccc(N2CCOCC2)cc1,0,8,43*,-2
Cn1c(=O)c2cc(NC(=O)NCc3ccccc3)ccc2n1Cc1ccc(Cl)cc1,x,x,-7,123*
COc1ccc2[nH]c3c(=O)n(CCN4CCOCC4)cnc3c2c1,1,1,31*,152*
Cc1cc(O)cc(O)c1C=NCc1ccco1,0,6,33*,2
Cc1nc2scc(C)n2c(=O)c1S(=O)(=O)N1CCN(c2cccc(C(F)(F)F)c2)CC1,-3,-3,6,5
Cn1c(=NC(=O)c2ccco2)sc2ccccc21,3,-4,34*,-1
COc1cc2cc(C(=O)Nc3ccc4c(c3)OCCO4)[nH]c2cc1OC,1,7,36*,2
Cc1ccc(S(=O)(=O)Nc2nc3ccccc3nc2NCC2CCCO2)cc1C (stereo unspecified),-1,10,33*,19
Cc1ccc(C(=O)NNC(=O)c2nn(-c3ccc(F)cc3)ccc2=O)cc1,-2,1,33*,-5
COc1cc2c[n+](C)c3c4ccccc4ccc3c2cc1OC,x,x,20,120*
Cc1ccc(CCNC(=O)C2CCCN(S(=O)(=O)c3c(C)noc3/C=C/N(C)C)C2)cc1 (stereo unspecified),0,-9,53*,-2
N#Cc1cc2cc3c(cc2nc1SCC(=O)N1CCOCC1)OCO3,-1,-2,-3,3
SMILES,UGM FP inh,Rv3671c protease,GDH-TPI counter,Mtb FBA inh
CCCCc1cc(=O)oc2c(CN(C)C)c(O)ccc12,-2,3,28,x
COC(=O)c1sc(=S)n(Cc2ccccc2)c1C,2,-7,46*,5
CCOC(=O)N1CCC(N2CCCC(C(=O)c3cc(C)c(OC)c(C)c3)C2)CC1 (stereo unspecified),-2,5,-6,0
CCN(CC)C(=O)N[C@H]1C[C@@H]2c3cccc4[nH]cc(c34)C[C@H]2N(C)C1,1,-13,8,8
COc1ccc(/C=N/N=C2/NC(=O)C(CC(=O)O)S2)cc1OS(=O)(=O)c1ccccc1 (stereo unspecified),1,-1,28,-5
O=C(/C=C/c1ccco1)NC(=S)Nc1ccccc1,-1,1,40*,-2
COc1ccc(N2CC(C(=O)N[C@@H](C)C(=O)NCc3ccccc3OC)CC2=O)cc1 (stereo partly specified),0,-4,-6,0
CCOCCCNC(=O)C(NC(=O)c1ccccn1)c1ccc(C)cc1 (stereo unspecified),1,-3,3,4
CCc1nn2c(NCCCO)cc(C)nc2c1-c1ccc(F)cc1,-1,-11,-1,-1
Cc1c(C)c2ccc(OCC(=O)N3CCN(c4ccc(F)cc4)CC3)c(C)c2oc1=O,0,0,6,-5
O=C1C[C@H](NC(=O)OCc2ccccc2)CO1,2,5,-9,-1
O=C(NCC1CCCO1)c1onc(CSc2ccccc2)c1C(=O)O (stereo unspecified),-2,-1,-1,-1
O=C(CC1CS(=O)(=O)CC1CC(=O)Nc1ccc2c(c1)OCCO2)Nc1ccc2c(c1)OCCO2 (stereo unspecified),-1,-1,1,2
Fc1ccc(-n2c(-c3ccco3)nc3nc4ccccc4nc32)cc1,1,-12,12,126*

# Bioassay records as filed in PubChem BioAssay.
